Test [1] deals with Dual specificity protein kinase CLK4 (Homo sapiens) (UniProt Q9HAZ1). Description: qHTS Assay for Inhibitors of CDC-like Kinase 4 (Kinase-Glo Assay) (AID 1770). Further: nearly all actives have a fitted effect of over 65% in size. The following applies: recombinant Clk4, Kinase-Glo ATP depletion luminescence; series mostly up to 66.7 µM. The essentials:
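Substrate mix (RS peptide 100 uM, ATP 1 uM) dispensed, compound pinned in, then Clk4 added to 25 nM final. Incubated 4.5 h at RT; Kinase-Glo reagent added, luminescence read after 5 min.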
For orientation: In qHTS, concentration-response curves come from the screen itself.

The target in test [2] is Cytochrome P450 2D6 (Homo sapiens) (UniProt P10635). In words: qHTS Assay for Inhibitors and Substrates of Cytochrome P450 2D6 (AID 891). Further: nearly all actives have a fitted effect of over 60% in size.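 On activity change, negative = inhibition: luciferin methyl ether substrate demethylated by CYP2D6 with NADPH regeneration.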 The following applies: recombinant CYP2D6, luciferin-ME EGE luminescence; series mostly up to 57.1 µM. In short, it runs like this: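 Luminescent read-out of luciferin formed by 5 nM human CYP2D6 demethylating 30 uM Luciferin-ME EGE (Km level) over 60 min at room temperature after NADPH regeneration addition. Data normalized to full inhibition by 1.43 uM quinidine.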

Test [3] deals with Cytochrome P450 2C9 (Homo sapiens) (UniProt P11712). Description: qHTS Assay for Inhibitors and Substrates of Cytochrome P450 2C9 (AID 883). Further: nearly all actives have a fitted effect of over 60% in size. As to conditions: recombinant CYP2C9, luciferin-H luminescence, 60 min; series mostly up to 57.1 µM. In short, it runs like this: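 Luminescent read-out of deoxyluciferin hydroxylation, normalized to 57uM sulphaphenazole (AC100). Reaction: 10nM enzyme, 100uM Luciferin-H (equal to KM), 25mM KPO4, 10 min compound preincubation, then 60 min with NADPH regeneration, both at 37C.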

Structures are written as SMILES. Inconclusive results are not listed. Unmarked numbers belong to inactive results. Activity calls are given as the source filed them. The call rests on the fitted dose curve; in most records, active means well fitted curve in the direction sought with a large enough effect; inconclusive means small, poorly fitted or top-dose-only effect, or another doubt; inactive means no such curve, though single readings can be large; an effect the other way counts as inactive or inconclusive.
On the % scale 0 is the no-effect control and ±100 the full control effect; potency means the concentration at half of the fitted maximal effect.

Sequence of Cytochrome P450 2D6 (Homo sapiens) (P10635 whole entry, looked up): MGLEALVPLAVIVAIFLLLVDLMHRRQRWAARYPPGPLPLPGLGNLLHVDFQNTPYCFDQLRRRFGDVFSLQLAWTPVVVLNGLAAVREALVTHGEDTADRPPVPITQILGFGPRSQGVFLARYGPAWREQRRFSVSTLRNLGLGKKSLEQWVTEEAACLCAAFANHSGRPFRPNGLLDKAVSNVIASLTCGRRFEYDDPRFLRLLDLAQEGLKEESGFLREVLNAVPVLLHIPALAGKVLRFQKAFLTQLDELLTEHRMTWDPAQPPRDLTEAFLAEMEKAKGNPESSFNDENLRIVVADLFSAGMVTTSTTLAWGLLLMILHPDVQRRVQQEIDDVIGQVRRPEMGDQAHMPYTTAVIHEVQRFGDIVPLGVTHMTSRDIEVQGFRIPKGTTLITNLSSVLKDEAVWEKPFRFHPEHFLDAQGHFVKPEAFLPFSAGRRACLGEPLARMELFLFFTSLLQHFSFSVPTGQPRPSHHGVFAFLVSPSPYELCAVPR
Sequence of Cytochrome P450 2C9 (Homo sapiens) (P11712 whole entry, looked up): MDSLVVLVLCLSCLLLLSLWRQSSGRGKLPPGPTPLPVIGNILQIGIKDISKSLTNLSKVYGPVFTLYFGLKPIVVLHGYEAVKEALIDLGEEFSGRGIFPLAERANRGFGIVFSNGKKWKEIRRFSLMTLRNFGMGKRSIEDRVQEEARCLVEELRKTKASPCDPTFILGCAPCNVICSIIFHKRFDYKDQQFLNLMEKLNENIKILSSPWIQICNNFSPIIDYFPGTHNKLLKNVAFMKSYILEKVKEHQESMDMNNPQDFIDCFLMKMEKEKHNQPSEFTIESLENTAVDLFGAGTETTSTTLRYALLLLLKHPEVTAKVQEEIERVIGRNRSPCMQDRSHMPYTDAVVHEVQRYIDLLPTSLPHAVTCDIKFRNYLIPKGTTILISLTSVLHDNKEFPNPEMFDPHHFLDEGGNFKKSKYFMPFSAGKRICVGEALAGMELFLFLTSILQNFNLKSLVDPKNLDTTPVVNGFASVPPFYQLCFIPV
Sequence of Dual specificity protein kinase CLK4 (Homo sapiens) (Q9HAZ1 whole entry, looked up): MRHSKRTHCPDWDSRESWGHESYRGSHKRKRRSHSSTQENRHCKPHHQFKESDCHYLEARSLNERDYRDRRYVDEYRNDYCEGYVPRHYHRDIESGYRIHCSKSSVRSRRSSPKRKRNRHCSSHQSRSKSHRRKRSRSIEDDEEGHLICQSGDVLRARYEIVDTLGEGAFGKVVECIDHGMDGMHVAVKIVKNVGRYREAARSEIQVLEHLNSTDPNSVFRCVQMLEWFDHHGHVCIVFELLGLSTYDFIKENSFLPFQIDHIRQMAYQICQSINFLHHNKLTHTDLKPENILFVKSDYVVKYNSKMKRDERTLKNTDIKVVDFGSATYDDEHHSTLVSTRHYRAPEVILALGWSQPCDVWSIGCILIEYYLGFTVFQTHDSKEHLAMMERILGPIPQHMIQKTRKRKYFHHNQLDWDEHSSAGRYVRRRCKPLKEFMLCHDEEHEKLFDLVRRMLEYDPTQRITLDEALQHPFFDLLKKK

With `Clc1ccccc1-c1nccc(NCc2cccs2)n1`, in test [1], the Potency entry is “inactive”.

In the case of `COc1cccc(-c2cncnc2N(C)Cc2ccco2)c1`, in test [1], the Potency result is “inactive”.

On to `COCCn1c(=O)cnc2cnc(N3CCN(C)CC3)nc21`, for which, in test [1], the Potency result is “inactive”.

With `COc1ccc(-n2c(=O)cnc3cnc(OC)nc32)cc1`, the Potency in test [1] was 15.8 µM (active).

On to `CN(C)C(=O)c1ccc(-c2cncnc2NCCc2cnc[nH]2)cc1`, for which the Potency in test [2] was 0.794 µM (active). In addition, the Potency entry in test [1] was “inactive”.

As to `COc1cccc(-c2cc(N(C)Cc3ccco3)ncn2)c1`, the Potency in test [1] is 12.6 µM (active).

As for `COc1ccc(CNc2ncnc3ccc(-c4cccnc4)cc23)c(OC)c1`, in test [1], the Potency is 14.1 µM (active).

In the case of `CCNc1ncc2nc(-c3cc(F)cc(F)c3)c(=O)n(C)c2n1`, in test [1], the Potency result is “inactive”.

In the case of `Cc1ccccc1-c1ccc2ncnc(NC3CC3)c2c1`, the Potency in test [2] is 7.94 µM (active).

Take `CN(C)C(=O)c1ccc(-c2cncnc2N2CCNCC2)cc1`: the Potency in test [2] was 7.94 µM (active).

Take `CN(C)c1ncc2nc(-c3cccc(C#N)c3)c(=O)n(CCC#N)c2n1`: the Potency entry in test [3] was “inactive”.

Regarding `CNc1nc(-c2ccccc2CN(C)C)nc2ccccc12`, the Potency in test [2] is 3.98 µM (active).

Turning to `COc1ccc(-c2nc3cnc(N4CCOCC4)nc3n(C[C@H]3CCCO3)c2=O)cc1`, the Potency entry in test [3] was “inactive”.

As to `CN1CCN(c2ncc3nc(-c4cc(F)cc(F)c4)c(=O)n(C)c3n2)CC1`, the Potency result in test [3] was “inactive”.

With `CCNc1ncc2nc(-c3cc(F)cc(F)c3)c(=O)n(C[C@H]3CCCO3)c2n1`, the Potency in test [2] is 0.158 µM (active).

Consider `CN(C)C(=O)c1ccc(-c2nc(NC3CCNCC3)c3ccccc3n2)cc1`, for which, in test [3], the activity change, negative = inhibition was 46.2% [at 2.29 µM].

As to `Cc1noc(C)c1-c1nccc(-n2ccnc2)n1`, the activity change, negative = inhibition in test [3] was 16.1% [at 2.29 µM].

Turning to `CCNc1ncc2nc(C)c(=O)n(-c3ccc(OC)cc3)c2n1`, the Potency result in test [3] and in test [2] was “inactive” throughout.

Turning to `O=c1c(-c2cc(F)cc(F)c2)nc2cnc(N3CCNCC3)nc2n1C1CC1`, the Potency in test [3] is 0.158 µM (active).

Take `COc1ccccc1-c1cc(NCc2ccccc2)ncn1`: the activity change, negative = inhibition in test [3] is 35.7% [at 2.29 µM].

As to `CN(C)Cc1ccccc1-c1cc(NC2CC2)ncn1`, the Potency in test [2] is 0.0398 µM (active).

For the compound `CC(=O)NCCNc1nc(-c2ccccc2C(F)(F)F)nc2ccccc12`, the Potency in test [2] is 3.98 µM (active).

`c1csc(CNc2ncncc2-c2ccc3c(c2)OCO3)c1`: the Potency in test [3] is 0.316 µM (active).

For the origin of these results see PubChem BioAssay (NCATS).
